In the library only some 3.3% were active in any assay of this set; here they are far more common.
Tb PYK inh: inhibitors of Trypanosoma brucei pyruvate kinase; Q57TT1; actives 0.12% (n = 410,000); AID 624173; Potency, µM (titrated, usually from 76.8 µM), inactives show at the highest dose activity, negative = inhibition, most hits filed as inhibitors; TbPYK enzyme, Kinase-Glo Plus ATP luminescence, 45 min; further: on the % scale 0 is the no-effect control and ±100 the full control effect; nearly all actives have a fitted effect of over 50% in size
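Readout: single end-point luminescence (Kinase-Glo Plus, 10 min). Reaction conditions were TbPYK/substrate plus 130 uM ADP, 45 min at RT, pH 7.2 TEA buffer. No-enzyme wells served as controls, and data were normalized before concentration-response fitting.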
SARS PLpro yeast: SARS-CoV PLP inhibition in yeast. Potency, µM (series often up to 32.9 µM), inactives show top-dose activity, positive = growth rescue, actives largely listed as activators. actives 0.19% (n = 330,000). S. cerevisiae expressing SARS-CoV PLpro, growth rescue; calls by dose curve; further: 0% is about no effect; nearly all actives have a fitted effect of over 55% in size
RE007 growth inh: less growth of the S. pombe RE007 Vpr strain. S. pombe RE007 Vpr strain, BacTiter-Glo ATP luminescence, 24 h. Potency, µM (highest dose often 92.2 µM), for the others: at the top dose activity change, negative = less growth, hits mostly inhibitors. actives 0.21% (n = 360,000). AID 651644; active means well fitted falling curve with a large enough effect; inconclusive means small, poorly fitted or top-dose-only effect; inactive means no such curve, though single readings can be large or run the other way; further: on the % scale 0 is the no-effect control and ±100 the full control effect; nearly all actives have a fitted effect of over 50% in size
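Fission yeast RE007 carrying one integrated HIV-1 vpr copy, seeded at OD 0.01 in PMG+AL medium with 23 nL pinned compound. Grown 24 h at 30 degrees; viability read by BacTiter-Glo luminescence after 5 min.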
Sm TGR block: inhibitors of Schistosoma mansoni thioredoxin glutathione reductase | purified TGR, DTNB reduction, TNB absorbance 405 nm | Potency, µM (series often up to 114 µM), for inactives: top-dose activity change, negative = inhibition, most hits filed as inhibitors | actives 3% (n = 360,000) | AID 485364; further: on the % scale 0 is the no-effect control and ±100 the full control effect; nearly all actives have a fitted effect of over 60% in size
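TGR 20 nM + NADPH 100 uM (dispensed conc.), cpd preinc 15 min RT; start with NADPH (500 uM addition) then DTNB (15 mM addition). Kinetic TNB absorbance, 405 nm filter. Four-parameter Hill fit across titration.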
LmPK inhibitor: inhibitors of Leishmania mexicana pyruvate kinase; purified LmPK, Kinase-Glo ATP luminescence, 1 h; Potency, µM (series often up to 57.5 µM), for inactives: at the highest dose activity change, negative = inhibition, hits mostly inhibitors; actives 0.37% (n = 290,000); AID 1721; further: on the % scale 0 is the no-effect control and ±100 the full control effect
Target sequence (Q27686 whole entry, looked up): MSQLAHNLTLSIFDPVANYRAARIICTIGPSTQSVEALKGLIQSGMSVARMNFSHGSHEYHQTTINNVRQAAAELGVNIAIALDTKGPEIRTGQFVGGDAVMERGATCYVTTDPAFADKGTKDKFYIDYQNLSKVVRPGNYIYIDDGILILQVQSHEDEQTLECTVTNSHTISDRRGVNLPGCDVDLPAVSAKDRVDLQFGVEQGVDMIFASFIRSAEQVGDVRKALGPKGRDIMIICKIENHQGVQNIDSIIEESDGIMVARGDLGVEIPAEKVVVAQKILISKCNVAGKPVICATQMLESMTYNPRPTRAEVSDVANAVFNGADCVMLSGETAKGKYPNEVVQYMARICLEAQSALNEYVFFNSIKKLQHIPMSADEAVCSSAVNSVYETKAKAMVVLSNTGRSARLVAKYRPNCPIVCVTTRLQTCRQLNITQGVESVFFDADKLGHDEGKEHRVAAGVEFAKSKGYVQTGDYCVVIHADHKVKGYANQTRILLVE
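Kinase-Glo luminescence read after 1 h RT reaction of 0.1 nM LmPK with 0.5 mM PEP and 0.1 mM ADP. Activity scaled between uninhibited and enzyme-free controls.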
NS1 function inh: inhibitors of influenza NS1 protein function; Potency, µM (titrated, usually from 46.1 µM), for the others: top-dose activity, positive = more growth; actives 0.4% (n = 270,000); calls by dose curve; further: actives are rising curves; nearly all actives have a fitted effect of over 50% in size
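Compounds were scored for reversing the slow growth caused by influenza A NS1 in S. cerevisiae, measured by optical density at 600 nm. Assay medium contained 2% galactose at pH 6.0; NS1-free yeast of the same strain were the positive control.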
Starred values were filed as active, the others as inactive; ? = inconclusive; . = no result given; [ ] = dose if it differs, or a comment. Unless noted, the call rests on the fitted dose curve; in most records, active means well fitted curve in the direction sought with a large enough effect; inconclusive means small, poorly fitted or top-dose-only effect, or another doubt; inactive means no such curve, though single readings can be large; an effect the other way counts as inactive or inconclusive. Potency means the concentration at half of the fitted maximal effect.

SMILES	Tb PYK inh	SARS PLpro yeast	RE007 growth inh	Sm TGR block	LmPK inhibitor	NS1 function inh
CCCC12CN3CC(CCC)(CN(C1)C3c1c(C)[nH]c(=O)[nH]c1=O)C2=O (stereo unspecified)	-5%	.	.	3%	.	.
CCC1CCCCN1CCCNC(=O)CS(=O)Cc1nc(-c2ccc(OC)c(OC)c2)oc1C (stereo unspecified)	3%	11%	-4%	-35%	3%	13%
N#CC1=C(S)N(c2ccccc2)C(c2ccc(-c3ccc(Cl)c(Cl)c3)o2)NC1=O (stereo unspecified)	-6%	-6%	-12%	14µM*	-4%	-33%
NC(=O)CSc1nc2scc(-c3ccco3)c2c(=O)n1-c1ccccc1	?	2%	8%	?	?	10%
CCOC(=O)/C(=N/Nc1ccc(C)cc1)S(=O)(=O)c1ccc(Cl)cc1	-10%	-30%	-5%	-23%	-2%	-6%
Cc1ccc(CNc2ccc3c(c2)OCO3)c(C)c1	.	.	.	40µM*	-6%	-1%
CN(C)c1ccc(/C=C/C(=O)c2cccnc2)cc1	-5%	0%	-29%	-18%	-29%	-32%
O=C(NCc1cccnc1)c1ccc(S(=O)(=O)N2CCCCC2)cc1	-9%	3%	10%	19%	-1%	1%
Cc1ccccc1NS(=O)(=O)c1cc(C(=O)NCCSC2CCCCC2)ccc1C	-9%	-4%	11µM*	4%	-1%	?
Cc1ccc(/C=C/C(=O)Nc2sc3c(c2C#N)CCCC3)o1	-12%	2%	1%	45µM*	-2%	19%
NC(=O)NC(=O)CSc1nnc(-c2ccc(Cl)cc2)n1CC1CCCO1 (stereo unspecified)	-1%	1%	-3%	1%	-11%	.
COc1ccc(-c2onc(C)c2C)cc1S(=O)(=O)N1CCN(c2cc(C)ccc2C)CC1	-2%	.	.	5%	.	.
COC(=O)COc1ccc(C2Nc3c(Cl)ccc(C(=O)O)c3C3C=CCC32)cc1 (stereo unspecified)	?	0%	5%	3.5µM*	-7%	.
CC(=NNC(=S)N1CCN(c2ccccn2)CC1)c1nccs1	?	.	35µM*	.	.	.
Cc1ccc2c(c1)=NC(=O)/C(=C/c1c(O)[nH]c(=O)[nH]c1=O)C=2	?	1%	9%	?	1%	-34%
Cc1ccc(-n2c(=O)[nH]c3c(C(N)=O)nc(-c4ccc(C)o4)nc32)cc1	-6%	0%	1%	32µM*	7%	?
CCOc1ccc(-n2nc3ccc(NC(=O)c4ccc(-c5cccc(Cl)c5)o4)cc3n2)cc1	-1%	.	.	?	.	.
COc1ccc(CCNC(=O)c2cnn(-c3ccc(C)c(C)c3)c2NC(=O)c2ccco2)cc1OC	2%	.	-17%	11%	1%	-22%
Fc1ccc(-c2noc3ncnc(NC4CCCCC4)c23)cc1	1%	.	.	-1%	.	.
CCCOC(=O)c1cccc(NC(=O)c2cccnc2)c1	-7%	-5%	-3%	12%[11.4 µM]	12%	-18%
Cc1ccc(NC(=O)CSCC(=O)Nc2ncc3c(n2)CC(c2ccco2)CC3=O)cc1 (stereo unspecified)	-24%	?	14%	50µM*	-1%	1%
O=C(CCl)Nc1c2c(nn1-c1ccccc1)CSC2	-17%	-3%	0%	10µM*	0%	-28%
O=C(Nc1nnc(-c2ccccc2Cl)s1)c1ccccc1F	-8%	1%	-7%	28µM*	-4%	-12%
Cc1ccc(N2CC(NC(=O)c3ccc(S(=O)(=O)N4CCCC4)cc3)CC2=O)cc1 (stereo unspecified)	-3%	.	.	5%	.	.
CCOC(=O)Cn1nc(N2CCN(c3ccc(F)cc3)CC2)ccc1=O	2%	.	.	6%	.	.
SMILES	Tb PYK inh	SARS PLpro yeast	RE007 growth inh	Sm TGR block	LmPK inhibitor	NS1 function inh
O=C(Nc1ccc2[nH]c(=O)[nH]c2c1)c1ccc([N+](=O)[O-])o1	-3%	-1%	-9%	40µM*	.	.
C=CCn1c(CNC(=O)c2ccco2)nnc1SCC(=O)c1ccc(F)cc1	-1%	-1%	19%	-3%	0%	-11%
Cc1c(Cl)c(C(F)F)nn1CC(=O)NC1C(=O)N2C(C(=O)O)=C(CSc3nnnn3C)CSC12 (stereo unspecified)	-7%	-3%	-8%	4µM*	9%	.
CC(C)C(C(=O)NCc1ccco1)N(C(=O)CNS(=O)(=O)c1ccc(Cl)cc1)C1CCCC1 (stereo unspecified)	1%	0%	0%	45µM*	-7%	-7%
CCN=C1S/C(=C\c2ccc(Sc3ccc(Cl)cc3)o2)C(=O)N1CC	6%	6%	1%	45µM*	2%	11%
O=C(NNc1ccccc1)OCc1ccccc1	-1%	.	63%	.	.	.
O=C(NCc1ccccc1Cl)NCc1noc2ccccc12	-4%	.	.	1%	.	.
C=C1CC2C3C=C(C)C4=CC(=O)CCC4(C)C3CCC2(C)[C@@]1(OC(C)=O)C(C)=O (stereo partly specified)	2%	.	.	.	.	.
CNC(=S)Nc1ccc([N+](=O)[O-])cc1C	-8%	0%	25%	10µM*	5%	6%
CCCC(=O)Nc1ccc(Cl)c(NC(=O)c2cccnc2)c1	6%	2%	5%	4%	-1%	-7%
CC(=O)c1ccc(-c2ccc(C(=O)NC3CCCCCC3)o2)cc1	7%	0%	22%	22µM*	2%	.
CCCCn1c(N)c(N(CCOC)C(=O)c2cc(-c3ccco3)nc3ccccc23)c(=O)[nH]c1=O	-8%	-3%	0%	25µM*	.	.
CCCC(=O)N(CCN1CCOCC1)c1nc2c(OCC)cccc2s1	0%	?	-9%	1%	2%	-23%
Cc1ccc(C2NC(=O)c3c(sc(C)c3C)N2)c(O)c1 (stereo unspecified)	-22%	-5%	0%	25µM*	0%	-15%
COc1cccc(NC(=O)C(=O)NCCc2csc(-c3ccc(C(F)(F)F)cc3)n2)c1	0%	.	.	17%	.	.
COc1ccc(CCN(C)C2CC(=O)N(c3ccccc3)C2=O)cc1OC (stereo unspecified)	-2%	-4%	6.3µM*	11µM*	1%	-87%
CC12CCC3C(CC=C4CC(O)CCC43C)C1C/C(=C\N1CCCC1)C2=O (stereo unspecified)	.	-1%	.	-19%	7%	-31%
Cc1ccc(N2CCN(C(=O)c3cccs3)CC2)cc1C	2%	-2%	-20%	35µM*	34%	-22%
COC(=O)C1=C(O)/C(=C\c2cc(C)n(-c3ccc(F)cc3)c2C)N=C1C	-4%	-4%	-10%	28µM*	1%[11.5 µM]	.
CN1/C(=C\C(=O)c2ccco2)C(C)(C)c2ccccc21	1%	-32%	?	45µM*	-1%	-253%

Screening data deposited in PubChem by National Center for Advancing Translational Sciences (NCATS).
